FMDV antiviral – High Throughput Screening for Foot and Mouth Disease Virus Antivirals | 410,000 compounds, 1.2% hits | Potency, µM (highest dose often 57.9 µM), inactives show at the top dose activity change, negative = inhibition, usual class: inhibitors | FMDV antiviral cell-based qHTS | AID 1159524, 2015; calls by dose curve; tested in HEK293T cells; note: read-out not given here; potency is the fitted concentration of half-maximal effect; % is set by controls: 0 for no effect and ±100 for the full control effect; nearly all actives have a fitted effect of over 45% in size
MARV entry inh – qHTS for inhibitors of binding or entry into cells for Marburg Virus | Marburg virus pseudotyped entry inhibition, cell reporter | Potency, µM (doses to about 37.8 µM), for the others: top-dose activity change, negative = inhibition, most hits filed as inhibitors | 300,000 compounds, 1.8% hits | AID 540276, 2011; calls by dose curve; tested in HEK293 cells; note: potency is the fitted concentration of half-maximal effect; % is set by controls: 0 for no effect and ±100 for the full control effect
HCV inhibitor – qHTS Assay for Inhibitors of Hepatitis C Virus (HCV). Huh7.5.1 HCVcc-Cre infection, luciferase reporter, 44 h. Potency, µM (titrated, usually from 41.8 µM), for inactives: top-dose activity change, negative = inhibition, actives largely listed as inhibitors. 340,000 compounds, 3.4% hits; active = well fitted inhibition curve with a large enough effect; inconclusive = small, poorly fitted or top-dose-only effect, or another doubt; inactive = no such curve, though single readings can be large or run the other way; note: potency is the fitted concentration of half-maximal effect; % is set by controls: 0 for no effect and ±100 for the full control effect
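Cells (1,000/well) were plated 4 h before compound, then infected with HCVcc-Cre virus (~0.5 moi). After 44 h further culture, infection was read as luciferase luminescence following a 15 min substrate incubation at room temperature.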
LASV entry inh – qHTS for Inhibitors of binding or entry into cells for Lassa Virus; 300,000 compounds, 1.2% hits; Potency, µM (titrated, usually from 37.9 µM), without a hit: at the top dose activity change, negative = inhibition, actives largely listed as inhibitors; Lassa virus pseudotype entry inhibition, cell reporter; calls by dose curve; tested in HEK293 cells; note: potency is the fitted concentration of half-maximal effect; % is set by controls: 0 for no effect and ±100 for the full control effect; nearly all actives have a fitted effect of over 50% in size
Shiga inhibitor – A qHTS for Small Molecule Inhibitors of Shiga Toxin; Vero cells, Shiga toxin protein synthesis inhibition reporter; inhibition, % at 38.7 µM; 290,000 compounds, 9.2% hits; in the data active = inhibition mostly above about 28%, no sharp cut-off; inactive = mostly below about 43%; note: 0% is about no effect
CHX counter – Cycloheximide Counterscreen for Small Molecule Inhibitors of Shiga Toxin. 300,000 compounds, 12% hits. max response, %. cell reporter, cycloheximide protein synthesis inhibition counterscreen; in the data active = max response mostly above about 13%, no sharp cut-off; inactive = mostly below about 14%; note: read at 38.3 µM for the half of the compounds with a filed dose; 0% is about no effect
Active calls of the source: *; ? = inconclusive; nt = not tested or not shown; + = active, no number; [ ] = dose if it differs, or a comment. A selection: hits, their analogues and other compounds. The true share with any hit is near 13%.

SMILES	FMDV antiviral	MARV entry inh	HCV inhibitor	LASV entry inh	Shiga inhibitor	CHX counter
COc1ccc(N2CCn3c2nc2c3c(=O)n(CCc3ccccc3)c(=O)n2C)cc1	nt	-2%	nt	nt	-11	1
CN(CCc1ccccc1)C(=O)c1ccc(NC(=O)Cc2cccc(NC(=O)C3CCN(C(=O)C4CCCCC4)CC3)c2)cc1	-24%	nt	-14%[8.37 µM]	nt	nt	nt
Cn1cc(Cl)c(C(=O)NNC(=S)NCc2ccco2)n1	-3%	5%	9%	3%	-6	2
Cc1cc(C)c2nc(N3CCCC(C(=O)NCc4cccc(Br)c4)C3)sc2c1 (stereo not given)	13%	-3%[46.1 µM]	nt	nt	nt	nt
C=CCn1nnnc1SCC(=O)Nc1ccc(OC)cc1	16%	nt	3%	nt	20	24*
O=C(Nc1ccc2c(c1)OCCO2)c1ccc(Br)cc1	2%	4µM*	?	?	48	33*
COc1cccc(-c2nn3c(=O)cc(CN4CCN(C(=O)COc5ccccc5C)CC4)nc3s2)c1	3.5µM*	nt	nt	18%[46.1 µM]	nt	nt
COc1ccc(Nc2nc(-c3cccs3)cs2)cc1	86%	?	-19%	0%	42*	41*
Cc1cc(C(=O)CCC(=O)NCC(=O)Nc2c(C)cccc2C)c(C)s1	-8%	nt	-8%	nt	nt	nt
COc1ccc(CCNC(=O)C2CC3Cn4c(nc5ccccc54)C3N2Cc2ccccc2)cc1 (stereo not given)	-11%	nt	-6%	nt	nt	nt
CCOc1cc(C2Nc3ccccc3NC3=C2C(=O)CC(C)(C)C3)ccc1O (stereo not given)	6%	nt	-9%	nt	7	14*
CCOc1ccc(/C=C/C(O)=C2/C(=O)N(C)C3(C)CC2c2ccccc2O3)cc1OC (stereo not given)	?	?	?	3.5µM*	-12	-5
COc1ccc(S(=O)(=O)Nc2cc(Sc3ncn[nH]3)c(O)c3ccccc23)cc1	nt	nt	32µM*	nt	43	42
CN(C)c1ccc(CN(C(=O)c2cc3ccccc3oc2=O)C2CCS(=O)(=O)C2)cc1 (stereo not given)	41%	nt	-14%	nt	63*	47*
CCCCNC(=O)CO/N=C(\C)c1cc2ccccc2o1	10%	-5%	-9%	-5%	77*	54*
COc1ccc(-c2oc3ncnc(N)c3c2-c2ccc(NC(=O)Nc3cc(C(F)(F)F)ccc3F)cc2)cc1	nt	nt	nt	11µM*	nt	nt
O=C(Nc1ccccc1O)c1ccc([N+](=O)[O-])cc1	23%	nt	21%	nt	78*	27*
Cc1nc2ccc(C(=O)N3c4ccccc4N=C(c4ccc5c(c4)OCO5)C3C(=O)NCc3ccccc3)cc2[nH]1 (stereo not given)	14%	nt	nt	nt	nt	nt
Cc1ccc(NC(=O)c2ccc(COc3ccccc3[N+](=O)[O-])o2)nc1	-2%	nt	?	nt	nt	nt
COc1ccc(N2CCN(C(=O)CCc3c(C)nc4cc(-c5ccc(Cl)cc5)nn4c3C)CC2)cc1	-18%	-1%[46.1 µM]	nt	7%[46.1 µM]	nt	nt
O=C(N/N=C/c1ccco1)C1CC1c1ccccc1 (stereo not given)	5%	27%	?	18µM*	-4	-4
O=c1oc2ccccc2c2oc3cc(O)c(O)cc3c12	21%	8%	-21%	?	26*	24*
Cc1nc2ccccn2c1C(=O)NNC(=S)Nc1ccc(Cl)cc1	-18%	-18%	-20%	-4%	19*	-1
COc1cc(OC)cc(C(=O)Nc2ccc(C(=O)NCC3CCCO3)cc2)c1 (stereo not given)	-15%	-3%	?	0%	-10	-1
C=CCC[C@H](Cc1ccc(F)cc1)C(=O)OC[C@@H](NC(=O)[C@@H](CC=C)CC(=O)N[C@@H](CO)Cc1ccccc1)C(C)(C)C	-1%	nt	22µM*	nt	nt	nt
Cc1ccc(NC(=O)CN(C)C(=O)c2sc3cc(Cl)ccc3c2Cl)cc1	-13%	13%	-4%[8.37 µM]	-1%	nt	nt
O=C(CCCc1nc2ccccc2s1)N1CCN(S(=O)(=O)c2cccs2)CC1	?	10µM*	?	?	-3	-1

Source: PubChem BioAssay
